Most compounds without a hit are left out; they make up all but 3.5% or so of the library.
Anthrax LF inh2 = blocks Bacillus anthracis lethal factor protease; P15917; multiplex microsphere protease cleavage assay, LF; inhibition, % at 10 µM; 360,000 compounds, 0.12% hits; further: plate controls were buffer without enzyme for full effect and enzyme alone for no effect
Target sequence (P15917 whole entry, looked up): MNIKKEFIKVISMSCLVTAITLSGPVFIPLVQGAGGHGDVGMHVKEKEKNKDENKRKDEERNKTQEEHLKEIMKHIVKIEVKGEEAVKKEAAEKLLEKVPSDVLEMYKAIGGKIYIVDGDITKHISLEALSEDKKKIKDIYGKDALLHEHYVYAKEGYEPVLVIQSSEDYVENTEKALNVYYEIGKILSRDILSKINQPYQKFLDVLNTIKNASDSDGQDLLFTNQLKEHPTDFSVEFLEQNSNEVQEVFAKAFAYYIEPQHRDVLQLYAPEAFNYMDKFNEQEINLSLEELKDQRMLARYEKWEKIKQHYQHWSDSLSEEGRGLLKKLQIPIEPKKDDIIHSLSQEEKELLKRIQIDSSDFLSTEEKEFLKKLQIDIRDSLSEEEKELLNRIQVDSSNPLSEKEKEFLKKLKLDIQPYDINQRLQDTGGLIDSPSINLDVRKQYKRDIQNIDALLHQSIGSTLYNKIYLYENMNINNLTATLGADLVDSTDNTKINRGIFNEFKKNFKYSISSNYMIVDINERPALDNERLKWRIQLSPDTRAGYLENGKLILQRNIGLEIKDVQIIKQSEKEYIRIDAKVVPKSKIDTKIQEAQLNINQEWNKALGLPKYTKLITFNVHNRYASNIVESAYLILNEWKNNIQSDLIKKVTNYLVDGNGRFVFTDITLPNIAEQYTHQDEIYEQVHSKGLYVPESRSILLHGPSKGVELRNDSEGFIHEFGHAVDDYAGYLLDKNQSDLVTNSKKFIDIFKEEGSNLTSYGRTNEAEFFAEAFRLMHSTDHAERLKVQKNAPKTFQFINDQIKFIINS
BoNT A protease = blocks Botulinum neurotoxin A light chain protease; inhibition, % at 10 µM; 360,000 compounds, 0.17% hits; multiplex microsphere protease substrate cleavage, flow cytometry; further: plate controls were buffer without enzyme for full effect and enzyme alone for no effect
Autofluor counter = flagged as autofluorescent in microsphere protease counterscreen; 360,000 compounds, 3.1% hits; compound autofluorescence counterscreen, microsphere flow cytometry; hits give high values; AID 624483; fluorescence intensity (no concentration beside the values); in the data active means fluorescence intensity above about 16000; inconclusive means no clear call, values can overlap the other calls
BoNT-F LC inh = blocks Botulinum neurotoxin F light chain protease; inhibition, % at 10 µM; AID 588497; Multiplex microsphere protease cleavage assay, flow cytometry; 360,000 compounds, 0.22% hits; in the data active means inhibition above about 35%, passing the limit was not always enough; inconclusive means no clear call, values can overlap the other calls; further: plate controls were buffer without enzyme for full effect and enzyme alone for no effect
Vc quorum ag = inducers of Vibrio cholerae quorum light production without autoinducers; V. cholerae BH1578 lux reporter, luminescence, 6 h; activation, % at 18.7 µM; 350,000 compounds, 0.16% hits; AID 588436; in the data active means activation mostly above about 9.7%, no sharp cut-off; inconclusive means no clear call, values can overlap the other calls; inactive means mostly below about 3.7%
Active calls of the source: *. Unless noted, no stated cut-off is given here; in the data, active means inhibition above about 30%; inconclusive means no clear call, values can overlap the other calls; inactive means below that.

How did Cc1cc(NC(=O)CCCC(=O)N(CC(=O)NCCc2ccccc2)Cc2ccc(F)cc2)no1 do in these assays?
Anthrax LF inh2: -5; BoNT A protease: -3; Autofluor counter: 20415*; BoNT-F LC inh: -4; Vc quorum ag: inactive

Results for CSc1ccc(S(=O)(=O)NCc2ccccc2)cc1 ?
Anthrax LF inh2: 0; BoNT A protease: 1; Autofluor counter: 22207*; BoNT-F LC inh: 2; Vc quorum ag: 0

What do the screens show for `Cc1noc(C)c1COC(=O)c1cc2c(C)nn(-c3ccc(F)cc3)c2s1`?
Anthrax LF inh2: -5; BoNT A protease: 0; Autofluor counter: 2922; BoNT-F LC inh: 0; Vc quorum ag: inactive

What do the screens show for `COc1cc2cc(C(c3nnnn3Cc3ccc(F)cc3)N3CCCCCC3)c(=O)[nH]c2cc1OC` (configuration not stated)?
Anthrax LF inh2: 5; BoNT A protease: inconclusive; Autofluor counter: 18413*; BoNT-F LC inh: 0; Vc quorum ag: inactive

What do the screens show for `O=C1/C(=C\c2ccc(O)c(O)c2)SC(=S)N1Cc1ccccc1`?
Anthrax LF inh2: -10; BoNT A protease: 7; Autofluor counter: 4080; BoNT-F LC inh: -87; Vc quorum ag: inactive

Results for O=C(/C=C/c1ccc(-c2ccccc2)o1)c1ccccc1 ?
Anthrax LF inh2: 31*; BoNT A protease: 63*; Autofluor counter: 2583; BoNT-F LC inh: 14; Vc quorum ag: 0

Results for O=C(CCC(=O)N1CCN(S(=O)(=O)c2ccccc2)CC1)c1cccs1 ?
Anthrax LF inh2: -1; BoNT A protease: inconclusive; Autofluor counter: 20748*; BoNT-F LC inh: 4; Vc quorum ag: inactive

Results for COc1ccc(NS(=O)(=O)c2cc(-c3nnnn3C)ccc2OC)cc1 ?
Anthrax LF inh2: -14; BoNT A protease: 6; Autofluor counter: 18825*; BoNT-F LC inh: 10; Vc quorum ag: inactive

How did O=C(NC12CC3CC(CC(C3)C1)C2)c1ccccc1 do in these assays?
Anthrax LF inh2: -4; BoNT A protease: 0; Autofluor counter: 4492; BoNT-F LC inh: -7; Vc quorum ag: 2

How did Cc1cc(Cl)ccc1NC(=O)CSc1n[nH]c(N)n1 do in these assays?
Anthrax LF inh2: -10; BoNT A protease: 0; Autofluor counter: 3042; BoNT-F LC inh: -8; Vc quorum ag: -1

What do the screens show for `CC(=NCCCn1ccnc1)c1c(O)n(Cc2ccccc2)c(=O)[nH]c1=O`?
Anthrax LF inh2: -13; BoNT A protease: 4; Autofluor counter: 20727*; BoNT-F LC inh: 3; Vc quorum ag: inactive

How did Cc1nnc(NC(=O)COc2ccc3c(C)cc(=O)oc3c2)s1 do in these assays?
Anthrax LF inh2: -1; BoNT A protease: 0; Autofluor counter: 3694; BoNT-F LC inh: -3; Vc quorum ag: -1

Results for O=c1c2ccccc2nc(-c2ccccc2)n1-c1cccnc1 ?
Anthrax LF inh2: -3; BoNT A protease: inconclusive; Autofluor counter: 22832*; BoNT-F LC inh: 1; Vc quorum ag: 0

What do the screens show for `Cc1cccc(C)c1OCc1nnc(SCC(=O)Nc2nccs2)o1`?
Anthrax LF inh2: -1; BoNT A protease: -1; Autofluor counter: 5818; BoNT-F LC inh: -8; Vc quorum ag: 0

What do the screens show for `O=C(Nc1cc(S(=O)(=O)N2CCCC2)ccc1Cl)c1cc(F)c(F)c(F)c1F`?
Anthrax LF inh2: 2; BoNT A protease: 0; Autofluor counter: 3512; BoNT-F LC inh: -1; Vc quorum ag: -3

Results for O=C(Cn1cnc2cc([N+](=O)[O-])ccc2c1=O)Nc1ccc2c(c1)CCC2 ?
Anthrax LF inh2: 0; BoNT A protease: 0; Autofluor counter: 3267; BoNT-F LC inh: -7; Vc quorum ag: inactive

How did O=C1C2C3C=CC(C3)C2C(=O)N1CNc1ccccc1 (configuration not stated) do in these assays?
Anthrax LF inh2: 1; BoNT A protease: 0; Autofluor counter: 2636; BoNT-F LC inh: -6; Vc quorum ag: inactive

What do the screens show for `CCn1c(C)nc2cc(-c3nnc(-c4c(-c5ccccc5)noc4C)o3)ccc21`?
Anthrax LF inh2: 0; BoNT A protease: 0; Autofluor counter: 16285*; BoNT-F LC inh: 0; Vc quorum ag: 2

What do the screens show for `COc1cc2[nH]c(=O)n(CCCCCC(=O)NCCCN3CCCC3=O)c(=O)c2cc1OC`?
Anthrax LF inh2: -3; BoNT A protease: 1; Autofluor counter: 16148*; BoNT-F LC inh: 1; Vc quorum ag: inactive

How did Cc1cc(NC(=O)COC(=O)CSCc2ccc(Cl)c(Cl)c2)no1 do in these assays?
Anthrax LF inh2: 0; BoNT A protease: inconclusive; Autofluor counter: 22915*; BoNT-F LC inh: 4; Vc quorum ag: inactive

What do the screens show for `COc1ccc(-c2c(C)oc3ccc(C)cc23)cc1`?
Anthrax LF inh2: -9; BoNT A protease: -2; Autofluor counter: 23892*; BoNT-F LC inh: -3; Vc quorum ag: -7

What do the screens show for `Cn1c(=O)c(=O)n(C)c2cc(S(=O)(=O)N3CCN(c4cccc(C(F)(F)F)c4)CC3)ccc21`?
Anthrax LF inh2: 0; BoNT A protease: -1; Autofluor counter: 21964*; BoNT-F LC inh: 0; Vc quorum ag: -1

Results for Cc1ccc(-c2[nH]nc3c2C(c2ccc(OC(=O)N4CCOCC4)cc2)C(C#N)=C(N)O3)cc1 (configuration not stated) ?
Anthrax LF inh2: -5; BoNT A protease: inconclusive; Autofluor counter: 16622*; BoNT-F LC inh: -2; Vc quorum ag: inactive

What do the screens show for `COc1ccc(-c2ccc(C(=O)NCCc3ccccc3)c3occc23)c(C)c1`?
Anthrax LF inh2: -2; BoNT A protease: -1; Autofluor counter: 3113; BoNT-F LC inh: -9; Vc quorum ag: inactive

How did O=C(CN1CCCCCC1)NCc1ccccc1 do in these assays?
Anthrax LF inh2: 5; BoNT A protease: -1; Autofluor counter: 4374; BoNT-F LC inh: -2; Vc quorum ag: 1

How did O=S1(=O)N[C@H](Cc2ccccc2)COc2cccc(N3CCC[C@@H]3CO)c21 do in these assays?
Anthrax LF inh2: -12; BoNT A protease: 0; Autofluor counter: 4106; BoNT-F LC inh: 2

Results for CCOc1ccc(C(=O)NC(=S)Nc2ccc(N3CCC(C)CC3)cc2)cc1[N+](=O)[O-] ?
Anthrax LF inh2: -11; BoNT A protease: -7; Autofluor counter: 14746; BoNT-F LC inh: 39*

What do the screens show for `CCC(C)NCCCCOc1ccc(C)cc1[N+](=O)[O-]` (configuration not stated)?
Anthrax LF inh2: 0; BoNT A protease: 0; Autofluor counter: 20177*; BoNT-F LC inh: -1; Vc quorum ag: 0

What do the screens show for `O=C(O)CSCC(=O)Nc1ccccc1`?
Anthrax LF inh2: -1; BoNT A protease: -2; Autofluor counter: 16554*; BoNT-F LC inh: -2; Vc quorum ag: -1

How did O=C(CSc1nnc(-c2ccc(O)cc2)o1)Nc1ccc2c(c1)OCCO2 do in these assays?
Anthrax LF inh2: -1; BoNT A protease: 0; Autofluor counter: 3433; BoNT-F LC inh: -1

Source: PubChem BioAssay
